The source made the active and inactive calls. How the source made its calls: active means hit-call score of the fitted dose curve at least 0.9, where 1 is the maximum; inactive means score below 0.9.
Legend:
Details in all cases: mRNA level, 48 h; actives raise or lower the signal
MYC, MYC (gene 4609) = experiment: LTEA_HepaRG_MYC: Life Technologies and Expression Analysis (LTEA) Assay for MYC using HepaRG (AID 2283518)
How it was run: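 qRT-PCR read-out of MYC transcript (Fluidigm TaqMan, housekeeping-normalized) after 48 h chemical exposure of HepaRG cells; eight concentrations, top 100 uM, half-log steps. Bidirectional curve fitting against 0.5% DMSO vehicle baseline.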

[1] = read-out: matrix metalloproteinase-3 (MMP3), MMP3 (gene 4314); experiment: LTEA_HepaRG_MMP3: Life Technologies and Expression Analysis (LTEA) Assay for matrix metalloproteinase-3 (MMP3) using HepaRG (AID 2283519)
How it was run: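 HepaRG cells (~100,000/well) in serum-free induction medium were dosed in duplicate for 48 h with an 8-point half-log series from 100 uM, 0.5% DMSO. MMP3 mRNA was quantified by Fluidigm TaqMan qRT-PCR, normalized to three housekeeping genes.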

[2] = read-out: Paternally Expressed 10 (PEG10), PEG10 (gene 23089); experiment: LTEA_HepaRG_PEG10: Life Technologies and Expression Analysis (LTEA) Assay for Paternally Expressed 10 (PEG10) using HepaRG (AID 2283520)
How it was run: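 HepaRG, 48 h post-plating → serum-free induction medium → 48 h chemical exposure (duplicate, 8-pt, max 100 uM, half-log, 0.5% DMSO) → lysis in RLT → TaqMan qRT-PCR for PEG10, ACTB/GAPDH/POLR2A normalisation.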

[3] = read-out: Nuclear factor NF-kappa-B p105 subunit (Homo sapiens) (UniProt P19838); experiment: LTEA_HepaRG_NFKB1: Life Technologies and Expression Analysis (LTEA) Assay for Nuclear Factor Kappa B Subunit 1 (NFKB1) using HepaRG (AID 2283521)
How it was run: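 HepaRG, 48 h exposure; 8-pt half-log series from 100 uM in 0.5% DMSO; duplicates. Readout: NFKB1 mRNA by qRT-PCR (Fluidigm arrays), housekeeping-normalized. Gain/loss fit vs DMSO baseline.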

[4] = read-out: Protein phosphatase 2A (PPP2R4), PTPA (gene 5524); experiment: LTEA_HepaRG_PPP2R4: Life Technologies and Expression Analysis (LTEA) Assay for Protein phosphatase 2A (PPP2R4) using HepaRG (AID 2283522)
How it was run: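 Readout is PPP2R4 transcript level by microfluidic qRT-PCR after 48 h chemical treatment of human HepaRG liver cells. Concentrations spanned 100 uM downward in half-log steps; gain or loss of signal was fitted relative to DMSO.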

[5] = read-out: Phosphatase and tensin (PTEN), PTEN (gene 5728); experiment: LTEA_HepaRG_PTEN: Life Technologies and Expression Analysis (LTEA) Assay for Phosphatase and tensin (PTEN) using HepaRG (AID 2283523)
How it was run: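 HepaRG cells, 48 h after plating, exposed in duplicate for 48 h in serum-free induction medium to 8 half-log concentrations up to 100 uM (0.5% DMSO). PTEN mRNA by qRT-PCR, normalized to ACTB, GAPDH, POLR2A; bidirectional fit versus DMSO.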

[6] = read-out: solute carrier (SLC22A1), SLC22A1 (gene 6580); experiment: LTEA_HepaRG_SLC22A1: Life Technologies and Expression Analysis (LTEA) Assay for solute carrier (SLC22A1) using HepaRG (AID 2283524)
How it was run: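 Differentiated human HepaRG cells in serum-free induction medium, exposed 48 h in duplicate to 8-point half-log series from 100 µM top in 0.5% DMSO. SLC22A1 mRNA by TaqMan qRT-PCR normalized to ACTB, GAPDH, POLR2A; bidirectional fit versus DMSO.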

[7] = read-out: Pyruvate Dehydrogenase Kinase 4 (PDK4), PDK4 (gene 5166); experiment: LTEA_HepaRG_PDK4: Life Technologies and Expression Analysis (LTEA) Assay for Pyruvate Dehydrogenase Kinase 4 (PDK4) using HepaRG (AID 2283525)
How it was run: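 HepaRG cells plated 48 h, then switched to serum-free induction medium and exposed in duplicate for 48 h to 8 half-log concentrations from 100 uM in 0.5% DMSO. PDK4 mRNA measured by qRT-PCR, normalized to ACTB, GAPDH and POLR2A; bidirectional fit versus DMSO.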

[8] = read-out: NAD(P)H dehydrogenase [quinone] 1 (NQO1), NQO1 (gene 1728); experiment: LTEA_HepaRG_NQO1: Life Technologies and Expression Analysis (LTEA) Assay for NAD(P)H dehydrogenase [quinone] 1 (NQO1) using HepaRG (AID 2283526)
How it was run: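 HepaRG, 48 h post-plating → serum-free induction medium → test chemical 48 h (duplicate, 100 uM top, half-log x8, 0.5% DMSO) → RNA isolation → qRT-PCR, ACTB/GAPDH/POLR2A normalization; bidirectional curve fit vs DMSO baseline.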

[9] = read-out: Nuclear factor erythroid 2-related factor 2 (Homo sapiens) (UniProt Q16236); experiment: LTEA_HepaRG_NFE2L2: Life Technologies and Expression Analysis (LTEA) Assay for Nuclear factor erythroid 2-related factor 2 (NFE2L2) Transcription Factor using HepaRG (AID 2283527)
How it was run: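 Differentiated human HepaRG cells, serum-free induction medium, exposed 48 h in duplicate to eight half-log concentrations up to 100 uM in 0.5% DMSO. NFE2L2 mRNA by Fluidigm TaqMan qRT-PCR, normalised to ACTB, GAPDH, POLR2A; bidirectional change versus DMSO.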

[10] = read-out: succinate dehydrogenase complex iron sulfur subunit B (SDHB), SDHB (gene 6390); experiment: LTEA_HepaRG_SDHB: Life Technologies and Expression Analysis (LTEA) Assay for succinate dehydrogenase complex iron sulfur subunit B (SDHB) using HepaRG (AID 2283528)
How it was run: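 Readout is SDHB transcript level by qRT-PCR, normalised to three housekeeping genes and fitted bidirectionally against 0.5% DMSO vehicle. Human HepaRG cells were treated for 48 h at up to 100 uM.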

[11] = read-out: Signal transducer and activator of transcription 3 (Homo sapiens) (UniProt P40763); experiment: LTEA_HepaRG_STAT3: Life Technologies and Expression Analysis (LTEA) Assay for Signal transducer and activator of transcription (STAT3) using HepaRG (AID 2283529)
How it was run: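 Differentiated HepaRG cells, serum-free induction medium, dosed 48 h in duplicate, 8 half-log concentrations from 100 uM in 0.5% DMSO. STAT3 mRNA by qRT-PCR, normalised to ACTB, GAPDH, POLR2A; bidirectional fit versus DMSO.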

[12] = read-out: sulfotransferase 2A1 (SULT2A1), SULT2A1 (gene 6822); experiment: LTEA_HepaRG_SULT2A1: Life Technologies and Expression Analysis (LTEA) Assay for sulfotransferase 2A1 (SULT2A1) using HepaRG (AID 2283531)
How it was run: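 HepaRG, 48 h chemical exposure, 8-pt half-log curve from 100 uM in 0.5% DMSO, duplicates. Readout: TaqMan qRT-PCR of SULT2A1 mRNA, housekeeping-normalized. Bidirectional fit vs DMSO baseline.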

[13] = read-out: Transforming Growth Factor (TGFB1), TGFB1 (gene 7040); experiment: LTEA_HepaRG_TGFB1: Life Technologies and Expression Analysis (LTEA) Assay for Transforming Growth Factor (TGFB1) Transporter using HepaRG (AID 2283533)
How it was run: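 qRT-PCR readout of TGFB1 transcript in HepaRG lysates, normalized to three housekeeping genes; gain or loss of signal fitted relative to 0.5% DMSO vehicle. Exposure: 48 h, 8-point curve from 100 uM, duplicate wells.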

TIMP1, TIMP1 (gene 7076) = experiment: LTEA_HepaRG_TIMP1: Life Technologies and Expression Analysis (LTEA) Assay for TIMP1 using HepaRG (AID 2283534);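 further: TaqMan qRT-PCR signal normalized to ACTB GAPDH and POLR2A housekeeping genes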
How it was run: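 HepaRG, 48 h exposure, 8-pt half-log series from 100 uM in 0.5% DMSO, duplicates; TIMP1 transcript by Fluidigm qRT-PCR, housekeeping-normalized; bidirectional curve fit vs DMSO baseline.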

[14] = read-out: Tumor necrosis factor receptor 1 (TNFRSF1A), TNFRSF1A (gene 7132); experiment: LTEA_HepaRG_TNFRSF1A: Life Technologies and Expression Analysis (LTEA) Assay for Tumor necrosis factor receptor 1 (TNFRSF1A) using HepaRG (AID 2283535)
How it was run: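 HepaRG, 48 h plating then 48 h chemical exposure, serum-free induction media; 8-pt CRC from 100 uM, half-log, 0.5% DMSO vehicle, duplicates. Readout: TaqMan qRT-PCR (Fluidigm), housekeeping-gene normalized; bidirectional fit vs DMSO.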

[15] = read-out: Thyroid Hormone Responsive (THRSP), THRSP (gene 7069); experiment: LTEA_HepaRG_THRSP: Life Technologies and Expression Analysis (LTEA) Assay for Thyroid Hormone Responsive (THRSP) using HepaRG (AID 2283536)
How it was run: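 Differentiated HepaRG cells treated 48 h in serum-free induction medium with 8 half-log concentrations up to 100 uM (0.5% DMSO), duplicates. THRSP mRNA by TaqMan qRT-PCR normalised to ACTB, GAPDH, POLR2A; bidirectional fit versus DMSO.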

[16] = read-out: Cellular tumor antigen p53 (Homo sapiens) (UniProt P04637); experiment: LTEA_HepaRG_TP53: Life Technologies and Expression Analysis (LTEA) Assay for Tumor Protein P53 (TP53) using HepaRG (AID 2283537)
How it was run: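 Read-out is TP53 transcript level by microfluidic qRT-PCR, normalised to three housekeeping genes and fitted bidirectionally against DMSO. Human HepaRG cells received compounds for 48 h, highest concentration 100 uM.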

[17] = read-out: Transforming Growth Factor (TGFA), TGFA (gene 7039); experiment: LTEA_HepaRG_TGFA: Life Technologies and Expression Analysis (LTEA) Assay for Transforming Growth Factor (TGFA) using HepaRG (AID 2283532)
How it was run: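 Differentiated HepaRG cells exposed 48 hours in serum-free induction medium, 0.5% DMSO vehicle, 8-point half-log series from 100 uM, in duplicate. TGFA mRNA by TaqMan qRT-PCR, normalised to ACTB, GAPDH, POLR2A; bidirectional fit versus DMSO.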

[18] = read-out: solute carrier (SLCO1B1), SLCO1B1 (gene 10599); experiment: LTEA_HepaRG_SLCO1B1: Life Technologies and Expression Analysis (LTEA) Assay for solute carrier (SLCO1B1) using HepaRG (AID 2283530)
How it was run: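 SLCO1B1 transcript read by qRT-PCR (Fluidigm arrays), normalized to three housekeeping genes, after 48 h chemical exposure of HepaRG cells; bidirectional concentration-response fitting versus 0.5% DMSO baseline. Eight-point half-log series, maximum 100 uM.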

Measured: AC50

Sequence of Signal transducer and activator of transcription 3 (Homo sapiens) (P40763 whole entry, looked up): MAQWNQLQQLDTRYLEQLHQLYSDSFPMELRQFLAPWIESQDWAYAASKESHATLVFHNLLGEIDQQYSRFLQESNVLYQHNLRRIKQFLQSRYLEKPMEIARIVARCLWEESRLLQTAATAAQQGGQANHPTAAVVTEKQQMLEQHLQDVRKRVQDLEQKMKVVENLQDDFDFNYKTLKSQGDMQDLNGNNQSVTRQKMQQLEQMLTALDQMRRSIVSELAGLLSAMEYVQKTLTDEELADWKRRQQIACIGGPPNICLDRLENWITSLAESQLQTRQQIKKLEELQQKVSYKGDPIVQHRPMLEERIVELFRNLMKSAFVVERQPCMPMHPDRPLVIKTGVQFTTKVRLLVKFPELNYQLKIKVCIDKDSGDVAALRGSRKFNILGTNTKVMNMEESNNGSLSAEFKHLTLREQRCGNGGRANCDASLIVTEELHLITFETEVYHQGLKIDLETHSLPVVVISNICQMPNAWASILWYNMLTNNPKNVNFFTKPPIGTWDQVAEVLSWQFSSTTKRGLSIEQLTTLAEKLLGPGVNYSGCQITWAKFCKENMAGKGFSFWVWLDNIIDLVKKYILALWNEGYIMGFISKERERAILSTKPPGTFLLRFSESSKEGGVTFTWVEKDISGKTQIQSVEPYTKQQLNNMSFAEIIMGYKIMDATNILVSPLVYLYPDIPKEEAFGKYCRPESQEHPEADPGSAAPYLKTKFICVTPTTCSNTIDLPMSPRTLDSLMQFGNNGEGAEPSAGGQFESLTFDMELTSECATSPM
Sequence of Nuclear factor erythroid 2-related factor 2 (Homo sapiens) (Q16236 whole entry, looked up): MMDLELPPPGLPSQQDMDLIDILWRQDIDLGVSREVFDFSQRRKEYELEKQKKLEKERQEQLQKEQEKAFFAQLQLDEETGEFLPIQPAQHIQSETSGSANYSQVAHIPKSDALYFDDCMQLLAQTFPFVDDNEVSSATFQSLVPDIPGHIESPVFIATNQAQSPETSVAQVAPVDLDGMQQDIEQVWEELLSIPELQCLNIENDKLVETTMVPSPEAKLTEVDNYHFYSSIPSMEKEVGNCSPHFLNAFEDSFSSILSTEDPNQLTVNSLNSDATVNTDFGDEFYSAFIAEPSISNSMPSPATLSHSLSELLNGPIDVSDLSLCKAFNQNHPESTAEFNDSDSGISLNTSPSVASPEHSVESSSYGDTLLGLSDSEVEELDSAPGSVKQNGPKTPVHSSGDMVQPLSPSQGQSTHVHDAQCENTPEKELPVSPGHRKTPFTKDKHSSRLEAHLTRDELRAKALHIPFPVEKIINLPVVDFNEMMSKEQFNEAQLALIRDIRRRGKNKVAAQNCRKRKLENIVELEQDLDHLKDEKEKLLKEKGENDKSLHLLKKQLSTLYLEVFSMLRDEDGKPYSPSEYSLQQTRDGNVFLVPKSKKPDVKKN
Sequence of Nuclear factor NF-kappa-B p105 subunit (Homo sapiens) (P19838 whole entry, looked up): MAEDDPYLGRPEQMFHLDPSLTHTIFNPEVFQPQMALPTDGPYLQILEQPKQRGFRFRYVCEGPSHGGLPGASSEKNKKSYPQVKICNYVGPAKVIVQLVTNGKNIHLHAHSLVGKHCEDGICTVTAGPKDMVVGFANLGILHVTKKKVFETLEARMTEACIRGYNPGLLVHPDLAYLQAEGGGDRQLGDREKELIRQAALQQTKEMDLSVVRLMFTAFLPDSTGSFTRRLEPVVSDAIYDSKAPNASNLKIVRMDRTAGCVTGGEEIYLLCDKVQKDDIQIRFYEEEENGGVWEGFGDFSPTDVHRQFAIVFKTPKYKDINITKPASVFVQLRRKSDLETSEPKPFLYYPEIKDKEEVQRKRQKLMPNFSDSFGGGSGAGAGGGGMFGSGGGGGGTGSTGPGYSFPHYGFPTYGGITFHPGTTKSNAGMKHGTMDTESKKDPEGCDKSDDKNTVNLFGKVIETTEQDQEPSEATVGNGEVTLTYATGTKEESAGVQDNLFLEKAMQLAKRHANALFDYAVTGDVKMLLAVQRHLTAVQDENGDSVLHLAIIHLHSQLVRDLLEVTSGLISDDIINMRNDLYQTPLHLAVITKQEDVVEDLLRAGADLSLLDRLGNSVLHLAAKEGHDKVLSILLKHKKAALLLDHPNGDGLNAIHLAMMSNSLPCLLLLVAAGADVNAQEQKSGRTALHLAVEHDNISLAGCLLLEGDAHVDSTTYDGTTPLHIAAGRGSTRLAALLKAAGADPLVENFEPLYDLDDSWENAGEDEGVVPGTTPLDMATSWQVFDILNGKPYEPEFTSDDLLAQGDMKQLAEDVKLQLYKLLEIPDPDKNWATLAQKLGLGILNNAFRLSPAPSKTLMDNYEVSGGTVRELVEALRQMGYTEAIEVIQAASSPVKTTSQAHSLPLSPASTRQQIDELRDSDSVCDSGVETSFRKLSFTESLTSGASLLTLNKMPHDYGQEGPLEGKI
Sequence of Cellular tumor antigen p53 (Homo sapiens) (P04637 whole entry, looked up): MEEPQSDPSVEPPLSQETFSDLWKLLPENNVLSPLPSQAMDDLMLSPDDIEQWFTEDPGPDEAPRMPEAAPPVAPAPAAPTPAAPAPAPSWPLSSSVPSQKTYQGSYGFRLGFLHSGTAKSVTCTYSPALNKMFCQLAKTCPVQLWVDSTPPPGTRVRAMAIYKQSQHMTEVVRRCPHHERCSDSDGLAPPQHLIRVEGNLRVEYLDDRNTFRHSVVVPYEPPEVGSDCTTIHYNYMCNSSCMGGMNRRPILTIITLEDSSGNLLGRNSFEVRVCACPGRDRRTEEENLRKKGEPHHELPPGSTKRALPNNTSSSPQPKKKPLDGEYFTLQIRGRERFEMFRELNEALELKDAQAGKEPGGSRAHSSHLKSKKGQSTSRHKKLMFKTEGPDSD

Oc1cccc(O)c1
not listed: [17] | [18]
inactive: all other assays above

CC(C)(C)CC(C)(C)c1ccc(O)c(-n2nc3ccccc3n2)c1
active: [6] 74.5 µM | [15] 77.9 µM
not listed: [13] | [18]
inactive: all other assays above

CCC(=C(c1ccc(O)cc1)c1ccc(OCCN(C)C)cc1)c1ccccc1
active: MYC, MYC (gene 4609) 77.7 µM | [6] 93.4 µM | [12] 85.5 µM
not listed: [8] | [13] | [16] | [17]
inactive: all other assays above

NC(=O)N(O)[C@@H]1C=C[C@H](Oc2cccc(Oc3ccc(F)cc3)c2)C1
active: MYC, MYC (gene 4609) 72.7 µM | [1] 85.9 µM | [2] 5.31 µM | [3] 74.4 µM | [6] 63.6 µM | [7] 50 µM | [9] 81.9 µM | [12] 76.5 µM | [16] 50 µM
inactive: [4] | [5] | [8] | [10] | [11] | TIMP1, TIMP1 (gene 7076) | [14] | [15]

CC(C)CCCCCCOC(=O)CCCCC(=O)OCCCCCCC(C)C
not listed: [13] | [17] | [18]
inactive: all other assays above

CCCCOCCO
not listed: [8] | [18]
inactive: all other assays above

CCCCCCCCCCCCc1ccccc1S(=O)(=O)O
active: MYC, MYC (gene 4609) 37.8 µM | [1] 26.9 µM | [4] 21.2 µM | [5] 12 µM | [6] 93.2 µM | [7] 10.8 µM | [9] 19.9 µM | [18] 79.6 µM | [12] 83.4 µM | [15] 5.53 µM | [16] 58.1 µM
inactive: [2] | [3] | [10] | [11] | TIMP1, TIMP1 (gene 7076) | [14]

Reference: PubChem BioAssay (EPA / NIEHS)
